Laboratory results: PubChem BioAssay (EPA / NIEHS)
Inconclusive results are not listed. Active and inactive are the calls of the source. Rule for the calls, unless noted: active = hit-call score of the fitted dose curve at least 0.9, where 1 is the maximum; inactive = score below 0.9.

Columns and labels:
[1] = ATG_NFI_CIS: Attagene CIS-FACTORIAL HepG2 Assay for human Nuclear Factor I (NFI) (AID 2282989); conditions: HepG2 cis-regulatory reporter, NFI response element transcription; actives raise or lower the signal
Procedure, shortened: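 Transient MRTU transfection of HepG2 → 24 h chemical dosing → total RNA, oligo(dT) RT → PCR, 6-FAM primer extension, HpaI cut → capillary electrophoresis. Endpoint fitted bidirectionally relative to DMSO.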

[2] = biological target: Myc proto-oncogene protein (Homo sapiens) (UniProt P01106); experiment: ATG_Myc_CIS: Attagene CIS-FACTORIAL HepG2 Assay for human Myelocytomatosis (Myc) Proto-Oncogene Transcription Factor (AID 2282990); conditions: HepG2, Attagene cis-reporter transcription factor activity; actives raise or lower the signal
Myc proto-oncogene protein (Homo sapiens), sequence (P01106 whole entry, looked up): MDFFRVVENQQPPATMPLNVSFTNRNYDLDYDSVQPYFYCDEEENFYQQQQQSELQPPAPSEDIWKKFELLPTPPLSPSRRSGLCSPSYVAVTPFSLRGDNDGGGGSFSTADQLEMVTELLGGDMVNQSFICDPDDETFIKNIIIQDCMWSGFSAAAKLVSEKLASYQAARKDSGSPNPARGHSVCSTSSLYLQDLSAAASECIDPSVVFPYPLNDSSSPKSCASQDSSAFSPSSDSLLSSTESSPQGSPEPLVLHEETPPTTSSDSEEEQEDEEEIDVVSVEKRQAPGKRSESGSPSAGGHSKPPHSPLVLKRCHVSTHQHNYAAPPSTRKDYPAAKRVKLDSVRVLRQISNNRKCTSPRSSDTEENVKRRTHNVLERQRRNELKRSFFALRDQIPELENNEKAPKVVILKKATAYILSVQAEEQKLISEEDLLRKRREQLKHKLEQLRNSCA
Procedure, shortened: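 Cells of the HepG2 human liver line bear multiple cis-driven reporter transcription units. Reporter mRNA after 24 h exposure is reverse-transcribed, amplified, labelled and resolved by capillary electrophoresis, with gain- or loss-of-signal fitting relative to DMSO.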

[3] = ATG_NF_kB_CIS: Attagene CIS-FACTORIAL HepG2 Assay for human Nuclear Factor Kappa B (NF-kB) (AID 2282991); conditions: HepG2 Attagene cis-factorial NF-kB reporter mRNA; actives raise or lower the signal
Procedure, shortened: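 Endpoint from a 52-component multiplexed HepG2 reporter panel: cis-regulated transcription units transiently transfected, 24 h dosing, reporter mRNA quantified by RT-PCR and capillary electrophoresis, scored as increase or decrease against DMSO.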

[4] = ATG_NRF2_ARE_CIS: Attagene CIS-FACTORIAL HepG2 Assay for human Nuclear Factor Erythroid 2 Related Factor 2 (NFR2) response to Antioxidant Response Elements (ARE) (AID 2282992); conditions: HepG2 Attagene ARE/NRF2 reporter, transcription factor activity; actives raise or lower the signal;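 for AC50: reporter mRNA level measured by RT-PCR and capillary electrophoresis fluorescence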
Procedure, shortened: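 Readout: reporter mRNA quantified by RT-PCR plus FAM-labelled primer extension, HpaI digestion and capillary electrophoresis, 24 h after dosing transfected HepG2 cells. Gain or loss of signal is fitted bidirectionally against DMSO baseline.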

[5] = ATG_Oct_MLP_CIS: Attagene CIS-FACTORIAL HepG2 Assay for human Octamer-Binding Transcription Factor (Oct) (AID 2282993); conditions: HepG2 Attagene cis-factorial Oct reporter, mRNA; actives raise or lower the signal
Procedure, shortened: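 Transient MRTU transfection of HepG2 → 24 h compound treatment → RNA isolation, reverse transcription, PCR → 6-FAM primer extension, HpaI digest → capillary electrophoresis. Activity fitted both directions against DMSO.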

[6] = biological target: Cellular tumor antigen p53 (Homo sapiens) (UniProt P04637); experiment: ATG_p53_CIS: Attagene CIS-FACTORIAL HepG2 Assay for human p53 Transcription Factor (AID 2282994); conditions: HepG2 p53 cis-element reporter, Attagene mRNA; actives raise or lower the signal
Cellular tumor antigen p53 (Homo sapiens), sequence (P04637 whole entry, looked up): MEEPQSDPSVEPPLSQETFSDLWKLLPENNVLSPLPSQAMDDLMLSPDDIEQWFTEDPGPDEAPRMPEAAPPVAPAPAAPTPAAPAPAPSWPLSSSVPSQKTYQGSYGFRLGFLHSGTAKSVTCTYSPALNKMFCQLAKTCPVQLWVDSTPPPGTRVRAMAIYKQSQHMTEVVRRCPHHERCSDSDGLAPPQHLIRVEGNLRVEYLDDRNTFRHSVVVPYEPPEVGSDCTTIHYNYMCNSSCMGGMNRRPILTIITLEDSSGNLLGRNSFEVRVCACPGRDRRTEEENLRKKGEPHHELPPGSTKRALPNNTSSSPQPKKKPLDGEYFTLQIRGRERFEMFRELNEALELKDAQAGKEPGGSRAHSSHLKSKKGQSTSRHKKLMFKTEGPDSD
Procedure, shortened: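 Read-out: reporter mRNA by RT-PCR plus capillary electrophoresis with fluorescence detection. Human HepG2 liver cells carried transfected multi-reporter cis-element constructs, dosed 24 h. Gain or loss of signal fitted bidirectionally against DMSO control.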

[7] = BSK_3C_TissueFactor: BioMAP Diversity Plus: 3C Assay for Tissue Factor Biomarker Activity (AID 2282997); conditions: BioMAP 3C HUVEC, tissue factor biomarker readout; actives raise or lower the signal
Procedure, shortened: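 In this endothelial system, HUVEC are treated for 24 h and Tissue Factor is assessed by ELISA, normalised to DMSO.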

[8] = BSK_3C_VCAM1: BioMAP Diversity Plus: 3C Assay for Vascular cell adhesion molecule 1 (VCAM1) Biomarker Activity (AID 2282999); conditions: BioMAP 3C HUVEC, VCAM1 ELISA, cytokine-stimulated; actives raise or lower the signal
Procedure, shortened: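 Activity fitted in both directions relative to DMSO, with ELISA measurement of the surface marker on primary HUVEC (3C) at 24 h post-treatment; parallel SRB staining (0.1% SRB, TCA-fixed, 560 nm) flagged overt cytotoxicity.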

[9] = BSK_4H_Eotaxin3: BioMAP Diversity Plus: 4H Assay for Eotaxin 3 Biomarker Activity (AID 2283000); conditions: primary human endothelial cells (HUVEC); actives raise or lower the signal
Procedure, shortened: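 ELISA quantitation of CCL26 (Eotaxin-3) protein from chemically dosed human vascular endothelial cells at 24 h; increases and decreases both scored relative to DMSO-treated baseline.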

[10] = biological target: Retinoic acid receptor alpha (Homo sapiens) (UniProt P10276); experiment: ATG_RARa_TRANS: Attagene TRANS-FACTORIAL HepG2 Assay for human Retinoic Acid Receptor alpha (RARa) (AID 2283005; active = hit-call score of the fitted dose curve at least 0.9, where 1 is the maximum)
Retinoic acid receptor alpha (Homo sapiens), sequence (P10276 whole entry, looked up, the tested form may be a part): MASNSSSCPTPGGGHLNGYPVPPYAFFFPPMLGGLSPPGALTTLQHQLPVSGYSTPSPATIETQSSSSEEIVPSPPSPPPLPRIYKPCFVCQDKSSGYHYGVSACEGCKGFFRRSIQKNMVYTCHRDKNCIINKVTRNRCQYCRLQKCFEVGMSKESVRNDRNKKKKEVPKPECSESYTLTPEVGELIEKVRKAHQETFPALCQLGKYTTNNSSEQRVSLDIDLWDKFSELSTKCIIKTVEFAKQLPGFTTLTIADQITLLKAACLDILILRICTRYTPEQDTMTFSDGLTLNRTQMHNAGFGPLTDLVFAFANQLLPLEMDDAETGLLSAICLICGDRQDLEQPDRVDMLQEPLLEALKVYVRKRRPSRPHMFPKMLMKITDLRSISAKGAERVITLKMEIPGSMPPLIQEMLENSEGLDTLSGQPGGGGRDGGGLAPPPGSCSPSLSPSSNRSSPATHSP
Procedure, shortened: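 Reporter transcripts, measured by RT-PCR with fluorescent labeling and capillary electrophoresis after 24 h dosing, reflect activity of an exogenous human RARa–GAL4 fusion in transiently transfected HepG2. Fitted for increase relative to DMSO.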

[11] = BSK_3C_Proliferation: Cell Proliferation Assessment in the BioMAP Diversity Plus: 3C Assay (AID 2283006); conditions: primary human endothelial cells (HUVEC);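 for AC50: potency may reflect either rise or fall in cell number versus DMSO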
Procedure, shortened: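 Proliferation as total protein: sulforhodamine B (0.1%) stain of TCA-fixed subconfluent human umbilical vein endothelial cells, absorbance 560 nm, 48 h after dosing. Activity fitted in both directions against DMSO baseline.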

[12] = biological target: Nuclear receptor subfamily 1 group I member 2 (Homo sapiens) (UniProt O75469); experiment: ATG_PXR_TRANS: Attagene TRANS-FACTORIAL HepG2 Assay for human Pregnane X Receptor (PXR) (AID 2283008; active = hit-call score of the fitted dose curve at least 0.9, where 1 is the maximum)
Nuclear receptor subfamily 1 group I member 2 (Homo sapiens), sequence (O75469 whole entry, looked up, the tested form may be a part): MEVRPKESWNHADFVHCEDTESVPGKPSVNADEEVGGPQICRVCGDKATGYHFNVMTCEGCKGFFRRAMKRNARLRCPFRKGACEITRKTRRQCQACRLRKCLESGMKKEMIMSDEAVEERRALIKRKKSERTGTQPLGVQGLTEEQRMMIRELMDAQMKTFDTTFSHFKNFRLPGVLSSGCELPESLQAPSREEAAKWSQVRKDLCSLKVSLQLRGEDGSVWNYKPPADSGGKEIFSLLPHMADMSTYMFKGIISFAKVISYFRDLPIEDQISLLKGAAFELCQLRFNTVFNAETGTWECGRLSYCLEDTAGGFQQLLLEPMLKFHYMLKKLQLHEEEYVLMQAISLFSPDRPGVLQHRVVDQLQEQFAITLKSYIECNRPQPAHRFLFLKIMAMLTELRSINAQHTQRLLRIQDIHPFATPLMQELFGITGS
Procedure, shortened: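 Trans-factorial format: exogenous NR-Gal4 fusion activity, not endogenous factor, in transfected human HepG2 liver cells. After 24 h dosing, RNA isolated, reverse-transcribed, amplified and resolved by capillary electrophoresis; induction scored versus DMSO.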

[13] = biological target: human Retinoic Acid Receptor gamma (RARg), RARG (gene 5916) (UniProt P13631); experiment: ATG_RARg_TRANS: Attagene TRANS-FACTORIAL HepG2 Assay for human Retinoic Acid Receptor gamma (RARg) (AID 2283009; active = hit-call score of the fitted dose curve at least 0.9, where 1 is the maximum)
human Retinoic Acid Receptor gamma (RARg), RARG (gene 5916), sequence (P13631 whole entry, looked up, the tested form may be a part): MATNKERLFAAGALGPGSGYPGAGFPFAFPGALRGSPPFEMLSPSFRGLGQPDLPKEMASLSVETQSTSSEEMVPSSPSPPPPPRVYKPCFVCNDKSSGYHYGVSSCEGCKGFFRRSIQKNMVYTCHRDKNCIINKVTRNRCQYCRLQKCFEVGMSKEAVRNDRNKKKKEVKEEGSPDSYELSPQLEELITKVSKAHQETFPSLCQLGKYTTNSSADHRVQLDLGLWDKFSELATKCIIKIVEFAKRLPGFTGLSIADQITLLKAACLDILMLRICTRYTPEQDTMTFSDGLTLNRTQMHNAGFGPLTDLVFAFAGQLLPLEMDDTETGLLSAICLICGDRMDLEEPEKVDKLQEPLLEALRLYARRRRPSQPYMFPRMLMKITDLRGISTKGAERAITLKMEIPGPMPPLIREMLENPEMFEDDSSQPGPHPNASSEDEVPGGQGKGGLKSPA
Procedure, shortened: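 Transactivation of exogenous RARg-Gal4 fusion measured as reporter transcript induction after 24 h in transfected HepG2 cells. RNA reverse-transcribed, amplified, fluorescently labeled and resolved by capillary electrophoresis; increase relative to DMSO.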

[14] = biological target: human Peroxisome Proliferator-activated Receptor alpha (PPARa), PPARA (gene 5465) (UniProt Q07869); experiment: ATG_PPARa_TRANS: Attagene TRANS-FACTORIAL HepG2 Assay for human Peroxisome Proliferator-activated Receptor alpha (PPARa) (AID 2283001; active = hit-call score of the fitted dose curve at least 0.9, where 1 is the maximum;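 for AC50: potency for gain of reporter signal over DMSO so agonist or activator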)
human Peroxisome Proliferator-activated Receptor alpha (PPARa), PPARA (gene 5465), sequence (Q07869 whole entry, looked up, the tested form may be a part): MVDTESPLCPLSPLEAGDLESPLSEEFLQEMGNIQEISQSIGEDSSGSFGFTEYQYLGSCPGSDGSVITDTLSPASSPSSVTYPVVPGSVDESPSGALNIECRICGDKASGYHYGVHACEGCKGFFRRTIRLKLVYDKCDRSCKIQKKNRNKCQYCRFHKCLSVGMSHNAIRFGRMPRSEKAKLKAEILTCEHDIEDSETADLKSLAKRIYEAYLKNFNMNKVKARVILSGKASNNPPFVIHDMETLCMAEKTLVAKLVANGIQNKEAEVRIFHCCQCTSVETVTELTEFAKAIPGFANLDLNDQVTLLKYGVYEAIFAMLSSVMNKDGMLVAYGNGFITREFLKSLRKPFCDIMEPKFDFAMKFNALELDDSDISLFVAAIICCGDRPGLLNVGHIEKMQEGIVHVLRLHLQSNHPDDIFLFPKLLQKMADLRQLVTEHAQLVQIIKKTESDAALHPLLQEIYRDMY
Procedure, shortened: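 Reporter transcripts quantified by RT-PCR plus capillary electrophoresis after 24 h treatment, fitted upward relative to DMSO. Cells: human HepG2 transiently carrying multiple GAL4-UAS reporter units driven by NR-Gal4 chimeras.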

[15] = biological target: human Peroxisome Proliferator-activated Receptor delta (PPARd), PPARD (gene 5467) (UniProt Q03181); experiment: ATG_PPARd_TRANS: Attagene TRANS-FACTORIAL HepG2 Assay for human Peroxisome Proliferator-activated Receptor delta (PPARd) (AID 2283002; active = hit-call score of the fitted dose curve at least 0.9, where 1 is the maximum)
human Peroxisome Proliferator-activated Receptor delta (PPARd), PPARD (gene 5467), sequence (Q03181 whole entry, looked up): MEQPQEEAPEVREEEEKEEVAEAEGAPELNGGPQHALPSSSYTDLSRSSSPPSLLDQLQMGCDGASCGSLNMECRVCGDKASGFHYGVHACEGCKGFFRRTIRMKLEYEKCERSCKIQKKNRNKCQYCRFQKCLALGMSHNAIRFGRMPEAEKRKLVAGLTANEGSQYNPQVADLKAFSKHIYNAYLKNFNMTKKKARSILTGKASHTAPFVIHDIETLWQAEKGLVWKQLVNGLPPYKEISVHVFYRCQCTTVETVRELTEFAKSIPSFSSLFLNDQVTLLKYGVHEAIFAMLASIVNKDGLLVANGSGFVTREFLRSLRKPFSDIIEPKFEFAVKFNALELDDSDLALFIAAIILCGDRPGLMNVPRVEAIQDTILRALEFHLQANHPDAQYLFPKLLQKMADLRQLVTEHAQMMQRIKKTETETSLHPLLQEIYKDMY
Procedure, shortened: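 Cell-based TRANS reporter: HepG2, transient MRTU transfection, 24 h exposure. Readout = reporter mRNA (RT-PCR/CE, 6-FAM). Gain-of-signal fit vs DMSO control.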

[16] = biological target: Peroxisome proliferator-activated receptor gamma (Homo sapiens) (UniProt P37231); experiment: ATG_PPARg_TRANS: Attagene TRANS-FACTORIAL HepG2 Assay for human Peroxisome Proliferator-activated Receptor-gamma (PPARg) (AID 2283007; active = hit-call score of the fitted dose curve at least 0.9, where 1 is the maximum)
Peroxisome proliferator-activated receptor gamma (Homo sapiens), sequence (P37231 whole entry, looked up, the tested form may be a part): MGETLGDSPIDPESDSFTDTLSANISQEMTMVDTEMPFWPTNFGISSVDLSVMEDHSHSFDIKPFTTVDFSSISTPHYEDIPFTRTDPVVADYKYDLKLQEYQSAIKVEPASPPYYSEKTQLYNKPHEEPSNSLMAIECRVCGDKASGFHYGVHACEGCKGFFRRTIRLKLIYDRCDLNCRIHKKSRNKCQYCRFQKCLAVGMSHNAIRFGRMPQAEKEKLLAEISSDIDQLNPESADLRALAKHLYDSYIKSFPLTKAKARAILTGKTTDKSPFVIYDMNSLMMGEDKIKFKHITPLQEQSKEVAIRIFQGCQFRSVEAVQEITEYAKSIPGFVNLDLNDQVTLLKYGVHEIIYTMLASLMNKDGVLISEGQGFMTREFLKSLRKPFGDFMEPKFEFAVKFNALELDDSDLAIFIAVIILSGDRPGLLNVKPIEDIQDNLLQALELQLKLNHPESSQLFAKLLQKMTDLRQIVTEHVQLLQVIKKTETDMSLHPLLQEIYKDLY
Procedure, shortened: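 Endpoint reflects upward reporter mRNA change versus DMSO controls. Setup: transiently transfected HepG2, GAL4-UAS reporters driven by chimeric NR-Gal4, 24 h incubation, RT-PCR with capillary electrophoresis read-out.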

[17] = read-out: Intercellular Adhesion Molecule 1 (ICAM1), ICAM1 (gene 3383); experiment: BSK_3C_ICAM1: BioMAP Diversity Plus: 3C Assay for Intercellular Adhesion Molecule 1 (ICAM1) Biomarker Activity (AID 2283003); conditions: primary human endothelial cells (HUVEC); actives raise or lower the signal
Procedure, shortened: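 ELISA readout of ICAM1 in human umbilical vein endothelial cells in the 3C system, taken 24 h post-dose. Gain or loss of signal versus DMSO was fitted in both directions, with SRB total-protein staining run in parallel.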

[18] = biological target: human Retinoic Acid Receptor beta (RARb), RARB (gene 5915) (UniProt P10826); experiment: ATG_RARb_TRANS: Attagene TRANS-FACTORIAL HepG2 Assay for human Retinoic Acid Receptor beta (AID 2283004; active = hit-call score of the fitted dose curve at least 0.9, where 1 is the maximum)
human Retinoic Acid Receptor beta (RARb), RARB (gene 5915), sequence (P10826 whole entry, looked up, the tested form may be a part): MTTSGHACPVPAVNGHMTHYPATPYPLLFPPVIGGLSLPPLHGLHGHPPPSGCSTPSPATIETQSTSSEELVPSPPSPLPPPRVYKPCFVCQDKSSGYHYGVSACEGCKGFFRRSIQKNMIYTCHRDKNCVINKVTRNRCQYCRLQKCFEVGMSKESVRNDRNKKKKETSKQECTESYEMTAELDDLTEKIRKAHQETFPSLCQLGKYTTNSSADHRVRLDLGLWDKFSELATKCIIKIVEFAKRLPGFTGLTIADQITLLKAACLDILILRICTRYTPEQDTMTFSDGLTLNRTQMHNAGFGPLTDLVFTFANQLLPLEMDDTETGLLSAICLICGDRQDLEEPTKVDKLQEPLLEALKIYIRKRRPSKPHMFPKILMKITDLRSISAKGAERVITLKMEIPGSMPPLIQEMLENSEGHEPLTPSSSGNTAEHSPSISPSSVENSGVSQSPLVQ
Procedure, shortened: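 Fluorescent capillary-electrophoresis detection of GAL4-UAS reporter mRNA defines the endpoint, with induction over DMSO-treated wells scored as activity. Transiently transfected human hepatoma HepG2 cells expressing exogenous NR–Gal4 proteins are exposed to test chemicals for 24 h.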

[19] = biological target: human RAR-related Orphan Receptor beta (RORb), RORB (gene 6096) (UniProt Q92753); experiment: ATG_RORb_TRANS: Attagene TRANS-FACTORIAL HepG2 Assay for human RAR-related Orphan Receptor beta (RORb) (AID 2283010; active = hit-call score of the fitted dose curve at least 0.9, where 1 is the maximum)
human RAR-related Orphan Receptor beta (RORb), RORB (gene 6096), sequence (Q92753 whole entry, looked up, the tested form may be a part): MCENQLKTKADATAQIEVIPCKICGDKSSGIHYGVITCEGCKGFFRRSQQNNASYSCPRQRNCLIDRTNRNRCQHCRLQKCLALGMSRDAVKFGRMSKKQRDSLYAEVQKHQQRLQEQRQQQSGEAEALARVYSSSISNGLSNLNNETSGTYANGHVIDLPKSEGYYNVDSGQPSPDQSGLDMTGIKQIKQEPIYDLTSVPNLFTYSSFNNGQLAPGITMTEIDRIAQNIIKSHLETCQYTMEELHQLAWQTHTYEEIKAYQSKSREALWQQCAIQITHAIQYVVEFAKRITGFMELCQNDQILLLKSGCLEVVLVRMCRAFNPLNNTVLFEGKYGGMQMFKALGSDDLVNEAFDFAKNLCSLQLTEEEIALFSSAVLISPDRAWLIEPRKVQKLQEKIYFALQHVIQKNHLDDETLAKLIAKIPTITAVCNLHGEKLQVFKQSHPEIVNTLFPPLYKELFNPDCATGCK
Procedure, shortened: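 Read-out is reporter mRNA induction, quantified by RT-PCR with fluorescent capillary electrophoresis, 24 h post-dose in transiently transfected HepG2 expressing exogenous NR-Gal4 chimera. Activity fitted upward versus DMSO.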

Measured: AC50

CCN(CC)C(=O)c1cc(S(=O)(=O)Cc2ccccc2)c(N2CCC(c3ccccc3)CC2)cc1N(CC)CCN(C)C
active: [4] 3.7 µM | [7] 32.2 µM | [8] 12.9 µM | [9] 18.7 µM | [11] 6.12 µM | [12] 0.091 µM
inactive: [1] | [2] | [3] | [5] | [6] | [10] | [13]

COCC(C)OCC(C)OCC(C)O (stereo unspecified)
not listed: [10] | [13] | [16] | [17] | [18] | [19]
inactive: all other assays above

CN1C(=O)CC[C@H]1c1cccnc1
not listed: [10] | [13] | [15] | [17] | [18] | [19]
inactive: all other assays above

CCCOC(=O)c1cc(O)c(O)c(O)c1
active: [4] 5.91 µM | [14] 27.7 µM | [11] 10.5 µM | [16] 31.8 µM
not listed: [3] | [10] | [17] | [18] | [19]
inactive: all other assays above

O=C(Nc1ccc(Cl)cc1)Nc1ccc(Cl)c(Cl)c1
active: [4] 6.66 µM | [5] 5.12 µM | [8] 3.5 µM | [9] 2.4 µM | [11] 2.04 µM
not listed: [10] | [19]
inactive: all other assays above

CC1=CC(=O)/C(=C(/C)O)C(=O)O1
not listed: [3] | [10] | [12] | [13] | [16]
inactive: all other assays above

CCCCCCCCCCCCO
active: [7] 36.3 µM | [8] 38.7 µM | [9] 31.1 µM | [17] 36.2 µM | [11] 30.2 µM
not listed: [3] | [16]
inactive: all other assays above
